{
  "source": "PubChem BioAssay (NCATS)",
  "note": "Several values for one entry are separate records, joined by “and”; a condition that tells them apart may be missing. Equal entries are not always repeated. Results filed as inconclusive are left out. A call without a number means that no potency is given here. Unmarked numbers belong to inactive results. Activity calls are given as the source filed them. Calls follow the shape of the dose curve; as a rule, active = well fitted inhibition curve with a large enough effect; inconclusive = small, poorly fitted or top-dose-only effect; inactive = no such curve, though single readings can be large or run the other way. Potency is read from the fitted curve at half-maximal effect.",
  "data": [
    {"test": "Primary qHTS for inhibitors of nuclear receptor binding SET domain protein 2 (NSD2) in an RCH-ACV wild type WT cells (2C) (AID 1645877); also: nearly all actives have a fitted effect of over 70% in size", "conditions": "RCH-ACV NSD2 WT (2C) viability, CellTiter-Glo, 72 h; series mostly up to 44.9 µM", "values": [
      {"smiles": "C=C1CCC2C(C)(C(=O)OC)CCCC2(C)C1CCC(C)CC(=O)O", "note": "(centres undefined)", "Potency": "inactive"},
      {"smiles": "CC1CC[C@]2(C(=O)O)CC[C@]3(C(=O)O)C(=CCC4[C@@]5(C)CC[C@H](O[C@@H]6O[C@H](CO)[C@@H](O)[C@H](O)[C@H]6O)C(C)(C)C5CC[C@]43C)C2C1C", "note": "(some centres undefined)", "Potency": "inactive"},
      {"smiles": "Clc1cc2c(NC3CCCC3)nnc(-c3ccncc3)c2cc1Cl", "Potency": "inactive"},
      {"smiles": "COc1cc(O)c2c(c1)C1=C[C@H](O)[C@@H](O)C[C@]1(C)OC2=O", "Potency": "inactive"},
      {"smiles": "COC(=O)C1(C)c2[nH]c3ccccc3c2CCN1C(=O)CCl", "note": "(centres undefined)", "Potency": "2580 nM (active)"},
      {"smiles": "CC1(C)CCC2(C(=O)OC3OC(CO)C(O)C(O)C3O)CCC3(C)C(=CCC4C5(C)CCC(OC6OC(C(=O)O)C(OC7OC(CO)C(O)C(O)C7O)C(OC7OC(CO)C(O)C(O)C7O)C6O)C(C)(C)C5CCC43C)C2C1", "note": "(centres undefined)", "activity change, negative = cell killing": "-7.84% [at 9.23 µM]"},
      {"smiles": "CC1=C(C)C(=O)OC(C(C)C2CCC3C4CC=C5CC(OC6OC(COC7OC(CO)C(O)C(O)C7O)C(O)C(O)C6O)CC(O)C5(C)C4CCC23C)C1", "note": "(centres undefined)", "Potency": "inactive"},
      {"smiles": "COc1ccc2nc(S(=O)(=O)Cc3ncc(C)c(OC)c3C)[nH]c2c1", "Potency": "inactive"},
      {"smiles": "CC1=CC2/C=C(\\C)CC[C@@H](O)[C@@H](O)[C@@H]3O[C@@H]3C(=O)[C@]23C(=O)N[C@@H](CC(C)C)[C@@H]3[C@@H]1C", "note": "(some centres undefined)", "Potency": "inactive"},
      {"smiles": "OCCc1ccc(O[C@@H]2O[C@H](CO)[C@@H](O)[C@H](O)[C@H]2O)cc1", "Potency": "inactive"},
      {"smiles": "COc1c2c(c(C)c3c1C(=O)OC3)OC1(C)CC(O)C34OC(OC)(OC3(C)C)C(O)CC4(C)C1C2", "note": "(centres undefined)", "Potency": "inactive"},
      {"smiles": "CC12CCC(C(OC3OC(COC4OCC(O)(CO)C4O)C(O)C(O)C3O)C1)C(C)(C)O2", "note": "(centres undefined)", "Potency": "inactive"},
      {"smiles": "CC(O)/C=C/C1C(C)C(O[C@@H]2O[C@H](CO)[C@@H](O)[C@H](O)[C@H]2O)C(O)CC1(C)C", "note": "(some centres undefined)", "Potency": "inactive"},
      {"smiles": "O=C1OCc2cc3cccc(O[C@@H]4O[C@H](CO)[C@@H](O)[C@H](O)[C@H]4O)c3c(O)c21", "Potency": "inactive"},
      {"smiles": "C[C@H](Nc1ncnc2nc[nH]c12)c1cc2ccc(F)cc2nc1-c1ccccn1", "Potency": "1180 nM (active)"},
      {"smiles": "COc1cc([C@H]2c3cc(O)c(OC)cc3C[C@@H](CO[C@@H]3O[C@H](CO)[C@@H](O)[C@H](O)[C@H]3O)[C@@H]2CO)ccc1O", "Potency": "inactive"},
      {"smiles": "COc1ccc(C2(O)c3ccccc3NC(=O)C2O)cc1", "note": "(centres undefined)", "Potency": "inactive"},
      {"smiles": "COc1c2c(c(C)c3c1C(=O)OC3)OC1(C)CC(O)C(C(C)(C)O)C(C)(CCC(=O)O)C1C2", "note": "(centres undefined)", "Potency": "inactive"},
      {"smiles": "CC1(CCOC2OC(CO)C(O)C(O)C2O)CCC23OC2(C1)C(O)CC1C(C)(C(=O)O)CCCC13C", "note": "(centres undefined)", "Potency": "inactive"},
      {"smiles": "COc1ccc([C@@H]2OC[C@H]3[C@@H]2CO[C@@H]3c2ccc(OC3OC(CO)C(O)C(O)C3O)c(OC)c2)cc1OC", "note": "(some centres undefined)", "Potency": "inactive"},
      {"smiles": "C[C@@H]1O[C@@H](O[C@H]2[C@@H]3C=CO[C@@H](O[C@@H]4O[C@H](CO)[C@@H](O)[C@H](O)[C@H]4O)[C@@H]3[C@@]3(CO)O[C@@H]23)[C@H](OC(=O)/C=C/c2ccccc2)[C@H](O)[C@H]1O", "Potency": "inactive"},
      {"smiles": "CC1CCC2(C=O)C(CO)=CCCC2C1(C)CC(=O)O", "note": "(centres undefined)", "Potency": "inactive"},
      {"smiles": "CC1(O)CC(O)C2(O)C=COC(O[C@@H]3O[C@H](CO)[C@@H](O)[C@H](O)[C@H]3O)C12", "note": "(some centres undefined)", "Potency": "inactive"},
      {"smiles": "CC(C)(O)c1ccc2c(c1)C(O)C[C@H]1[C@](C)(C(=O)O)CCC[C@]21C", "note": "(some centres undefined)", "Potency": "inactive"},
      {"smiles": "COC1=CC(=O)CC(C)C12Oc1cc(OC)cc(O)c1C2=O", "note": "(centres undefined)", "Potency": "inactive"},
      {"smiles": "CC(C)[C@H]1CC[C@@]2(O)COC(=O)[C@H]2[C@@H]1/C=C(\\CO)C(=O)O", "Potency": "inactive"},
      {"smiles": "CC(/C=C/C1=CC2=CC(=O)C(C)(O)C(O)C2=CO1)=C\\C(C)CCO", "note": "(centres undefined)", "Potency": "inactive"},
      {"smiles": "C=C(CO[C@@H]1O[C@H](CO[C@@H]2OC[C@](O)(CO)[C@H]2O)[C@@H](O)[C@H](O)[C@H]1O)C1Cc2cc(C(C)=O)ccc2O1", "note": "(some centres undefined)", "Potency": "inactive"},
      {"smiles": "CC(=O)O[C@H]1[C@H](O[C@H]2[C@@H]3C=CO[C@@H](O[C@@H]4O[C@H](CO)[C@@H](O)[C@H](O)[C@H]4O)[C@@H]3[C@@]3(CO)O[C@@H]23)O[C@@H](C)[C@H](OC(=O)/C=C/c2ccccc2)[C@H]1OC(=O)/C=C/c1ccccc1", "outcome": "inactive [at 9.23 µM]"},
      {"smiles": "COc1ccc(CC2C(=O)NC(C)C(=O)N(C)C3Cc4ccc(cc4)Oc4cc(ccc4OC4OC(CO)C(O)C(O)C4O)CC(C(=O)NC(C)C(=O)NC(C)C(=O)N2C)N(C)C3=O)cc1", "note": "(centres undefined)", "Potency": "9.7 nM (active)"},
      {"smiles": "CC(=O)O[C@@H]1[C@@H](OC(=O)/C=C/c2ccccc2)[C@@H](OC(C)=O)[C@H](O[C@H]2[C@@H]3C=CO[C@@H](O[C@@H]4O[C@H](CO)[C@@H](O)[C@H](O)[C@H]4O)[C@@H]3[C@@]3(CO)O[C@@H]23)O[C@H]1C", "Potency": "inactive"},
      {"smiles": "CO[C@@H](C)Cn1c(=O)n(C)c2cnc3ccc(-c4cncc(C(C)(C)O)c4)cc3c21", "Potency": "166 nM (active)"},
      {"smiles": "CC(C)C1=CC2C(CC[C@]2(C)O)[C@](C)(O)CC1", "note": "(some centres undefined)", "Potency": "inactive"},
      {"smiles": "CC1(C)CC[C@]2(C(=O)O[C@@H]3O[C@H](CO)[C@@H](O)[C@H](O)[C@H]3O)CC[C@]3(C)C(=CCC4[C@@]5(C)C[C@@H](O)[C@H](O)[C@](C)(C(=O)O)C5CC[C@]43C)C2C1O", "note": "(some centres undefined)", "Potency": "inactive"},
      {"smiles": "C=C(CCC1=C(C)[C@H]2[C@H](CC3[C@@H]4CC=C5C[C@@H](O)C[C@@H](O)[C@]5(C)C4[C@H](O)C[C@@]32C)O1)CO[C@@H]1O[C@H](CO)[C@@H](O)[C@H](O)[C@H]1O", "note": "(some centres undefined)", "Potency": "963 nM (active)"},
      {"smiles": "COc1c(C)c(OCC(O)C(C)(C)O)cc2c1COC2=O", "note": "(centres undefined)", "Potency": "inactive"},
      {"smiles": "CC1=CCC(C(C)(C)O[C@@H]2O[C@H](CO[C@@H]3O[C@@H](C)[C@H](O)[C@@H](O)[C@H]3O)[C@@H](O)[C@H](O)[C@H]2O)CC1", "note": "(some centres undefined)", "Potency": "inactive"},
      {"smiles": "COc1ccc(/C=C/C(=O)O[C@H]2[C@H](O[C@H]3[C@@H]4C=CO[C@@H](O[C@@H]5O[C@H](CO)[C@@H](O)[C@H](O)[C@H]5O)[C@@H]4[C@@]4(CO)O[C@@H]34)O[C@@H](C)[C@H](O)[C@H]2OC(C)=O)cc1", "Potency": "inactive"},
      {"smiles": "Nc1ccc(/C=C/C(=O)NCc2cc3cc(-c4ccc(C(=O)N5CCC(F)(F)CC5)cc4)cc(-c4ccc(F)cc4)c3o2)cn1", "Potency": "332 nM (active) and 206 nM (active)"}
    ]}
  ]
}
